# Data reported in PubChem BioAssay AID623888 (Vanderbilt Specialized Chemistry Center, 2012).
# Biological target: Metabotropic glutamate receptor 3 (Rattus norvegicus) (UniProt P31422)
# Test: PubChem AID 623888
# Conditions: HEK/GIRK rat mGlu3, thallium flux fluorescence, Schild, at 30 µM; % glutamate max: glutamate max response with compound, stronger effect = lower value; glutamate response, % max: at 100 µM (top of the series), compound 30 µM
# Sequence of Metabotropic glutamate receptor 3 (Rattus norvegicus) (P31422 whole entry, looked up): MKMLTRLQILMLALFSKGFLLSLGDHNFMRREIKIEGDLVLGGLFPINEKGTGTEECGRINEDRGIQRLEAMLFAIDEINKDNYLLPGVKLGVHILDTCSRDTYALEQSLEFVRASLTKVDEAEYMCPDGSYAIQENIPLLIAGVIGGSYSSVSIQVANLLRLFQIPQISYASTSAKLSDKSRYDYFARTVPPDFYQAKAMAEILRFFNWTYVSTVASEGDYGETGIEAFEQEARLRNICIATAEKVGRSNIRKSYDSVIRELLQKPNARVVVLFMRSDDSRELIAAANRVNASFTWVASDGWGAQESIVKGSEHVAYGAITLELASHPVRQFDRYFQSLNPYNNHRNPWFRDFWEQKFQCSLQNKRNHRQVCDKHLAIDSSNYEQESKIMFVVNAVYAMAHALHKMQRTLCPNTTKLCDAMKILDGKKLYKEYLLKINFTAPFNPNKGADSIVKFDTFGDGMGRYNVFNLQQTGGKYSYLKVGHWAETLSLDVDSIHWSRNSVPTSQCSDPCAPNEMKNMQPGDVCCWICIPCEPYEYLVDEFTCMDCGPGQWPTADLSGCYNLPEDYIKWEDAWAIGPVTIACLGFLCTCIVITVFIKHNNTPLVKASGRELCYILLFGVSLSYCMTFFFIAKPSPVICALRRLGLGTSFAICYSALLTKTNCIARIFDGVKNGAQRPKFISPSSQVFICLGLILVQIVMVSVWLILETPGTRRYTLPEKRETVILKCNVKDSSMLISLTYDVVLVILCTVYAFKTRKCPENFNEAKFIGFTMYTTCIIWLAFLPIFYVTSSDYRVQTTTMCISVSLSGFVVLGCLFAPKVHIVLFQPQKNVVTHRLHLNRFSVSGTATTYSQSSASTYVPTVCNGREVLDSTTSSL
smiles,measurement,value
COc1ccc(C#Cc2ccc(C(=O)N3CCC[C@@H](CO)C3)cc2)cc1,% glutamate max,1.37%
same,"glutamate response, % max",2.62
